Measurements as given in PubChem BioAssay AID624126 (The Scripps Research Institute Molecular Screening Center, 2012).
In all, about 360,000 compounds went through this assay and about 1,400 (0.39%) were called active.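 Rule for the calls: active = activation above its plate's cutoff, the mean activation of sample wells plus 3 SD; inactive = the rest.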 The list comes from a sample in which actives are over-represented; it also holds similar structures and randomly drawn compounds.

Target: Muscarinic acetylcholine receptor M4 (Homo sapiens) (UniProt P08173)
Sequence (P08173 whole entry, looked up): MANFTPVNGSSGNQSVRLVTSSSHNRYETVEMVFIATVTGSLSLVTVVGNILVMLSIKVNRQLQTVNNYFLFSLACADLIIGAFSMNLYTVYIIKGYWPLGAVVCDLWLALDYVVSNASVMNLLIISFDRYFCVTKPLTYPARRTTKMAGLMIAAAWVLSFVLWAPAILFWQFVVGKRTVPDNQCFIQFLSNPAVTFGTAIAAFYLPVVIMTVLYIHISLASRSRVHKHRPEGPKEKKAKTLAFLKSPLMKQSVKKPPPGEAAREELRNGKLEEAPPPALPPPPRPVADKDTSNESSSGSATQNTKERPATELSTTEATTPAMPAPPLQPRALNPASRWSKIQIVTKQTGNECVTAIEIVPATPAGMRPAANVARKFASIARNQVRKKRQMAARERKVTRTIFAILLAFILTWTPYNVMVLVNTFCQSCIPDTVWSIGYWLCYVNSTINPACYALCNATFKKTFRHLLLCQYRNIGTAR
Assay: CHRM4 PAMs potentiating acetylcholine calcium signal – CHO-K1 cells, Fluo-8 calcium fluorescence, primary screen (AID 624126)
Conditions: CHO-K1 hM4/Gqi5, Fluo-8 calcium fluorescence, ACh EC20; at 3 µM; active compounds read high; 0% = ACh EC20, 100% = maximal ACh

activation, active:
CCOC(=O)c1sc(/N=C/Nc2nc(C)c(C(=O)OCC)s2)nc1C 39%, Cn1c2ccccc2c(=O)c2c(=O)n(Cc3ccco3)c(COc3ccccc3)nc21 21.8%, CC(=O)NCC(=O)N(C)C(C(=O)Nc1ccc2c(c1)OCCO2)c1ccccc1 (centres undefined) 16.8%, CC(Sc1ncnc2c1cnn2-c1ccccc1)C(=O)Nc1ccc(N2CCOCC2)cc1 (centres undefined) 23.6%, O=C(CSc1nnc(-c2c[nH]c3ccccc23)n1-c1ccc(F)cc1)NCc1ccco1 32.8%, CCOC(=O)[C@]12CCCC=C1N(Cc1ccc3c(c1)OCO3)C(=O)[C@H](CC(=O)NCc1cccs1)C2 23.3%, Cc1ccc(-n2ncc3c(Nc4cccc(C(=O)O)c4)ncnc32)cc1 29.6%, O=C(Nc1nnc(C2CC2)s1)c1ccccn1 28.3%, O=C1c2cccc3cc(Br)cc(c23)C(=O)N1Nc1ccccc1 21.6%, Cc1ccc(S(=O)(=O)N2CCN(C(=O)CSc3cc(C)ccc3C)CC2)c(C)c1 18.8%, CC(C)c1cccc(C(C)C)c1Nc1cn[nH]c1 28.5%, O=C(OC12CC3CC(CC(C3)C1)C2)c1ccc(NCc2cc(O)ccc2O)cc1 15.5%, CCOc1ccc2[nH]c(=O)c(C(c3nnnn3CCOC)N3CCOCC3)cc2c1 (centres undefined) 33.2%, CCOc1ccc(-n2c(SCC(=O)Nc3cc(C(=O)O)ccc3Cl)nc3ccccc3c2=O)cc1 17.1%, CCc1noc(C)c1C(=O)N1CCCC(N2CCN(c3ccc(F)cc3)CC2)C1 (centres undefined) 20%, O=C(c1ccccc1)N1CCN(c2ccc([N+](=O)[O-])c(NCc3ccco3)c2)CC1 21.4%, Cc1ccc2nc(-c3ccncc3)cc(C(=O)Nc3ccncc3)c2c1 20.7%

activation, inactive:
CCc1cc(C(=O)Nc2nnc(C3CC3)s2)sc1C 6.5%, O=C(c1ccc(S(=O)(=O)NCc2ccco2)cc1)N1CCN(c2ccccc2)CC1 18.3%, COCCn1c(SCC(=O)Nc2ccc(F)cc2F)nc2c(c1=O)SCC2 0.05%, CC(C)N=C1CCCC1C(=S)SSC(=S)C1CCCC1=NC(C)C (centres undefined) 7.38%, CN=C(NC#N)NCCSCc1nc[nH]c1C -5.15%, Cc1sc2ncnc(N3CCC(C(=O)Nc4nc5ccc(Cl)cc5s4)CC3)c2c1C 7.24%, COc1cccc(NC(=O)C2CCCN(c3ncnc4c3nc3n4CCCCC3)C2)c1 (centres undefined) -6.71%, CC1=C(C(=O)N2CCOCC2)CC(CC(=O)NCc2cccc3ccccc23)C(=O)N1CCC1=CCCCC1 (centres undefined) 0.96%, CCCC[C@@H]1CN=C(N)N1CCc1cc(C(F)(F)F)cc(C(F)(F)F)c1 -12.2%, Cc1cc(C)cc(C(=O)NC(=S)Nc2ccc3[nH]c(=O)[nH]c3c2)c1 5.23%, Cc1cc(=O)oc2c(C(=O)c3ccccc3)c(OCC(N)=O)ccc12 -2.31%, CC(OC(=O)/C=C/c1ccccc1)C(=O)Nc1ccc(C(N)=O)cc1 (centres undefined) 5.82%, Cc1ccc(C)c(NC2=NCC(=O)N2c2ccc3c(c2)OCCO3)c1 -2.16%, CC(C(=O)NCCc1ccc(S(N)(=O)=O)cc1)N1C(=O)CC(C)(C)Sc2ccccc21 (centres undefined) -2.13%, CCCC(C)c1nnc(NC(=O)C2CC(=O)N(c3ccc(OCC)cc3)C2)s1 (centres undefined) 0.96%, Cc1ccc(C)c(NC(=O)NNC(=O)c2ccc3ccccc3c2O)c1 12.9%, O=C(COC(=O)c1ncc(Cl)c(Cl)c1Cl)NCc1ccccc1 16.7%, CCn1c(SC(C)C(=O)Nc2ccc(N3CCOCC3)cc2)nnc1-c1ccco1 (centres undefined) 1.69%, COc1ccc(N2CCN(C(c3cc4ccc(C)cc4[nH]c3=O)c3nnnn3C3CCCC3)CC2)cc1 (centres undefined) -3.66%, Cc1cc(C)c(S(=O)(=O)NCCCN2CCOCC2)cc1Br -4.24%, Cc1cccc(N(C)C(=O)c2cc(S(=O)(=O)N3CCCCC3)c[nH]2)c1 -3.91%, CC(C)Oc1ccc(C(=O)Nc2cc(=O)n(C)c(=O)n2C)cc1 5.54%, O=C(c1cnccn1)N1CCN(S(=O)(=O)c2cccc(Cl)c2)CC1 1.28%, CC(NC(=O)COc1ccccc1)C(=O)NC1=NCCS1 (centres undefined) 8.32%, COc1cccc(CNCCc2c[nH]c3ccccc23)c1OCc1ccccc1F -8.42%, CN(CCc1ccccc1)C(=O)c1cccc(NC(=O)Cc2cccc(NC(=O)C3CCCN(C(=O)C4CCC4)C3)c2)c1 (centres undefined) -5.03%, COc1ccc(CSc2nnnn2-c2ccc(O)cc2)cc1F -3.48%, CCn1c(SCC(=O)NC2CC2)nnc1-c1ccccn1 -4.53%, COc1ccc(-c2ccc3c(c2)C2CC3CCN2CCC#N)cc1 (centres undefined) -4.51%, CCCc1cc(=O)[nH]c(SCC(=O)N2C(C)CCCC2C)n1 (centres undefined) 2.48%, Cc1c(C(=O)c2cccc([N+](=O)[O-])c2)c2ccccn2c1CCC#N -5.93%, CCC(C)N(C(=O)CSc1ncnc2c1cnn2-c1ccccc1)C1CCS(=O)(=O)C1 (centres undefined) -4.86%, O=C1CCCCC1Sc1ccc(Cl)cc1[N+](=O)[O-] (centres undefined) -0.97%, COc1ccccc1N1CCN(Cc2ccc(OC)c3ccccc23)CC1 -3.43%, CCOC(=O)C1=C(c2ccccc2)O/C(=C(/C(=O)OC)C(F)(F)F)S1 -8.8%, CC(C)(C)CC(=O)Nc1nnc(SCC(=O)NCc2cccs2)s1 -0.98%, COCCn1nnnc1C(c1cc2ccc(OC)cc2[nH]c1=O)N1CCc2ccccc2C1 (centres undefined) -1.22%, O=C(CN1CCSCC1)N/N=C/c1ccc(F)cc1F 4.64%, CCOc1ccc(S(=O)(=O)Nc2cccc(C(=O)NCC3(N4CCCCC4)CCCCC3)c2)cc1 -3.09%, CC(Oc1ccccc1)C(=O)Nc1c2c(nn1-c1ccccc1)CS(=O)C2 (centres undefined) -0.93%, CCc1ccc(NC(=O)CSc2nnc(-c3cnccn3)n2Cc2ccco2)cc1 -2.71%, CC(C)NC(=O)N1Cc2cc(C(=O)NCC(F)(F)F)nc(-c3cccc(-c4cc5ccccc5o4)c3)c2[C@@H]1CCO 1.14%, Cc1ccc(C(C(=O)NCc2ccco2)N(CC2CCCO2)C(=O)Cn2nnc3ccccc32)cc1 (centres undefined) 4.26%, CN(c1ccc2nc3ccccc3c(=O)n2n1)C1CCCCC1 11.4%, O=C(NCCNc1ccccc1[N+](=O)[O-])c1ccccc1F -0.9%, COc1ccc(C(=O)N/N=C2\CCS(=O)(=O)c3ccc(F)cc32)cc1OC 2.71%, Cc1cc(NS(=O)(=O)c2ccc(NC(=O)c3cccc(OC(F)F)c3)cc2)nc(C)n1 3.12%, COc1cccc(C2=CC(=O)C[C@H](c3ccc(F)cc3)C2)c1OC 2.96%, CCn1cc(C(=O)NCCO)c(=O)c2cc(F)c(N3CCN(C)CC3)cc21 -4.27%, COc1ccc(C(=O)C2CCCN(C(=O)c3ccc(OC)o3)C2)c(C)c1 (centres undefined) -1.21%, CN(C)C(=O)N1CCNCC1 4.12%, CCOc1ncccc1C(=O)Nc1ccc2c(c1)OCCO2 -0.95%, COC(=O)[C@]12CCCCC=C1N(Cc1ccc3c(c1)OCO3)C(=O)[C@H](CC(=O)NCc1cccs1)C2 -4.76%, CCCCc1ccc(NC(=S)N2CCCC(CO)C2)cc1 (centres undefined) 0.72%, O=C1CN(C(=O)COC(=O)C2CC(=O)N(Cc3ccco3)C2)c2ccccc2N1 (centres undefined) 13.2%, Cc1ccc(C(=O)C(C)OC(=O)Cc2n[nH]c(=O)c3ccccc23)cc1C (centres undefined) -4.11%, CCc1ccccc1NC(=O)CCOc1ccccc1 -7.57%, O=C1c2cccc3cccc(c23)C(=O)N1c1cccc(O)c1 -10.1%, O=C(CN1CCCC1)Nc1sc2c(c1C(=O)Nc1ccccc1)CCCC2 0.04%, Cc1ccc(Cn2c(=N)c(S(=O)(=O)c3ccc(C)cc3)cc3c(=O)n4ccccc4nc32)cc1 3.3%, Cc1cnc(C(=O)N2CCCC(N3CCN(c4ccccc4F)CC3)C2)cn1 (centres undefined) 6.32%, O=C1C=C(c2ccc(Cl)cc2)C(=O)N1Nc1ccccc1 -7.82%, Cc1csc(SCC(=O)N(c2ccccc2)C(C)C)n1 1.05%, CCOC(=O)c1cc(C(C)C)sc1NC(=O)COC(=O)c1nccnc1N 17%, CCOC(=O)c1sc(NC(=O)CSc2n[nH]c(CC)n2)nc1C -9.01%, O=C(C(NS(=O)(=O)c1cccc2nsnc12)c1ccccc1)N1CCN(c2ccccn2)CC1 (centres undefined) -11.9%, O=C(Cn1c(=O)n(Cc2ccco2)c(=O)c2ccccc21)NCC1CCCO1 (centres undefined) 5.16%, Cc1cc(C)c(C)c(S(=O)(=O)N2CCN(C(=O)c3ccc4c(=O)n5c(nc4c3)CCC5)CC2)c1C -1.12%, CC(C#N)(NC(=O)CN1CCN(S(=O)(=O)c2cc(C(F)(F)F)ccc2Cl)CC1)C1CC1 (centres undefined) 0.11%, Cc1cc(C)c(S(=O)(=O)c2ccccc2)c(OC(=O)c2c(F)cccc2Cl)n1 1.34%, COc1cc(CCC(=O)OCC(=O)Nc2cccc(S(N)(=O)=O)c2)cc(OC)c1OC 1.58%, CC(Sc1nnc2c(n1)C1CCC2(C)C1(C)C)C(=O)Nc1ccccc1 (centres undefined) -0.53%
